# Laboratory results published in PMC7862700, “An all-to-all approach to the identification of sequence-specific readers for epigenetic DNA modifications on cytosine”.
# Columns and labels:
# Experiment in all cases: DAPPL (digital affinity profiling via proximity ligation, sequencing); 10 mM Tris-HCl pH 7.5, 50 mM NaCl, 1 mM DTT, 4% glycerol, room temperature, 30 min; GST-TFs on glutathione beads, 16-mer random dsDNA library, 0.1% formaldehyde crosslink after washing; high values mean tight binding
# FLI1 = biological target: T1, FLI1 (Homo sapiens, UniProt Q01543 1-452); settings: protein: recombinant; tags: N-terminal GST; dsDNA, one strand shown
# T1 sequence: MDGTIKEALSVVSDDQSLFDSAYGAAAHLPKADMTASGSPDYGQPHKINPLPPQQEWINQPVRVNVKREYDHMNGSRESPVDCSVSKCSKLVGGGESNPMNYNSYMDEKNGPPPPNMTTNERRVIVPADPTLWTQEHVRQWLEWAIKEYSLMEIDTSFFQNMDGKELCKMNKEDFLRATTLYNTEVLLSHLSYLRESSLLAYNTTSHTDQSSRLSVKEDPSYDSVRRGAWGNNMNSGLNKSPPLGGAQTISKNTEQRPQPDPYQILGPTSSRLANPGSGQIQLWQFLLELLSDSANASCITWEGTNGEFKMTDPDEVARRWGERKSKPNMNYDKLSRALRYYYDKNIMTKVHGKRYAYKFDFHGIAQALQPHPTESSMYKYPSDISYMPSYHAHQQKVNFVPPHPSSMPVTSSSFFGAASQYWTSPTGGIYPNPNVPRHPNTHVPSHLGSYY
# How it was run: (§1)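 Sequencing on an Illumina NextSeq500 followed washing, crosslinking with 0.1% formaldehyde, proximity ligation (BsaI/T4 ligase, 1 h, 37 °C) and PCR amplification of pools that had been incubated for 30 min at room temperature with 200 nmole of a random double-stranded 16-mer DNA library in Tris/NaCl/DTT/glycerol buffer. Each pool held DNA-barcoded human transcription factors, expressed in yeast as GST fusions and captured on glutathione beads, plus a tag-only sample. Binding signal is a hexamer's read frequency for a factor divided by its frequency in the tag-only sample.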
# ELK1 = biological target: T2, ELK1 (Homo sapiens, UniProt P19419 1-428); settings: protein: recombinant; tags: N-terminal GST; dsDNA, one strand shown
# T2 sequence: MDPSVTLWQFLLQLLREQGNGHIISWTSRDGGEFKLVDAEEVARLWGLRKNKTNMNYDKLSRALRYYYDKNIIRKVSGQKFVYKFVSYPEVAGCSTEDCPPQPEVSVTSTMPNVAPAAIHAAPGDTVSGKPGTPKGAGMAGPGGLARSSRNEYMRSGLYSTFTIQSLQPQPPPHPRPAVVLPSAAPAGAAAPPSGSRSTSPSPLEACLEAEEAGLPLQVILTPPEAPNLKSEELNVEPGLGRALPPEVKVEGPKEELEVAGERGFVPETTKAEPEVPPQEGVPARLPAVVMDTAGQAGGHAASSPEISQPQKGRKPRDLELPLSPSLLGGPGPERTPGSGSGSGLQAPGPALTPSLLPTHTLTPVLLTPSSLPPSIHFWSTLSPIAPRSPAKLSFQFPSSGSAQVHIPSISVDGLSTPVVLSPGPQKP
# How it was run: as §1
# GABPA = biological target: T3, GABPA (Homo sapiens, UniProt Q06546 1-454); settings: protein: recombinant; tags: N-terminal GST; dsDNA, one strand shown
# T3 sequence: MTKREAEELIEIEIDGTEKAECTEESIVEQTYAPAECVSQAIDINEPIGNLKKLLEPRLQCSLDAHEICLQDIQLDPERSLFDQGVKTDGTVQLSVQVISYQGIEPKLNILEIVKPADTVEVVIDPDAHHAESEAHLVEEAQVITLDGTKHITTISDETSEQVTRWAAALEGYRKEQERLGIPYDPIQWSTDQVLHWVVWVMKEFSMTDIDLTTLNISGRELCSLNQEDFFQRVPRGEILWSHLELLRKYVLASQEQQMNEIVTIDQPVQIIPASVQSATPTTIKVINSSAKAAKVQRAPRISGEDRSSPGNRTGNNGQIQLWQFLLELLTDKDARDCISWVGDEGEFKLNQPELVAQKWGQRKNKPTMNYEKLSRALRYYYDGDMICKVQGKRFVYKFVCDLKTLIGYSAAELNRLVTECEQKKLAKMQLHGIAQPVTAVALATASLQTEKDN
# How it was run: as §1
# ERG = biological target: T4, ERG (Homo sapiens, UniProt P11308 1-479); settings: protein: recombinant; tags: N-terminal GST; dsDNA, one strand shown
# T4 sequence: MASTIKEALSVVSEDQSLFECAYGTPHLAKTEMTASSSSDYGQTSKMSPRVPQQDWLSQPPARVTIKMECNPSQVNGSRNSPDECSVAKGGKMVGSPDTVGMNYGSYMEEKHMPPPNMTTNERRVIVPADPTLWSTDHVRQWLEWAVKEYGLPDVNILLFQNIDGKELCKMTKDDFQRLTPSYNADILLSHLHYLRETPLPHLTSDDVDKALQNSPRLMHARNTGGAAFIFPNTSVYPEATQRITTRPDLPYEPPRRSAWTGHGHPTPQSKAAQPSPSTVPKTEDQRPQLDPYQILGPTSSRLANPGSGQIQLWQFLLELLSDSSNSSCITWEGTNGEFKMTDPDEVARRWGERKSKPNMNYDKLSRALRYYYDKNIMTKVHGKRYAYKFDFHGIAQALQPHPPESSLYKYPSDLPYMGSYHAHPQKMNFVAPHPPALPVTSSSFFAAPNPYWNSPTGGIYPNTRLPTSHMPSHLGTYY
# How it was run: as §1
# ELF1 = ELF1 (Homo sapiens, UniProt P32519 1-619); settings: protein: recombinant; tags: N-terminal GST; dsDNA, one strand shown
# How it was run: as §1
# EHF = biological target: T5, EHF (Homo sapiens, UniProt Q9NZC4 1-300); settings: protein: recombinant; tags: N-terminal GST; dsDNA, one strand shown
# T5 sequence: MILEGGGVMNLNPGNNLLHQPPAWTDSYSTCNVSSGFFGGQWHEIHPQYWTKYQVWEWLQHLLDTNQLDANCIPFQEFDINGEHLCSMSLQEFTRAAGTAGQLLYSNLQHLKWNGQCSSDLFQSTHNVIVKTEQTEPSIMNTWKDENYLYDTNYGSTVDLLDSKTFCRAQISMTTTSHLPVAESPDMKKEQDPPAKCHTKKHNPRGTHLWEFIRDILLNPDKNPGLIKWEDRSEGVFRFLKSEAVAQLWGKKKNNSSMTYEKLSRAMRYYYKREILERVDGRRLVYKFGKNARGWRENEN
# How it was run: as §1
# SPI1 = SPI1 (Homo sapiens, UniProt P17947 1-270); settings: protein: recombinant; tags: N-terminal GST; dsDNA, one strand shown
# How it was run: as §1
# SPIB = SPIB (Homo sapiens, UniProt Q01892 1-262); settings: protein: recombinant; tags: N-terminal GST; dsDNA, one strand shown
# How it was run: as §1
# ELK3 = biological target: T6, ELK3 (Homo sapiens, UniProt P41970 1-407); settings: protein: recombinant; tags: N-terminal GST; dsDNA, one strand shown
# T6 sequence: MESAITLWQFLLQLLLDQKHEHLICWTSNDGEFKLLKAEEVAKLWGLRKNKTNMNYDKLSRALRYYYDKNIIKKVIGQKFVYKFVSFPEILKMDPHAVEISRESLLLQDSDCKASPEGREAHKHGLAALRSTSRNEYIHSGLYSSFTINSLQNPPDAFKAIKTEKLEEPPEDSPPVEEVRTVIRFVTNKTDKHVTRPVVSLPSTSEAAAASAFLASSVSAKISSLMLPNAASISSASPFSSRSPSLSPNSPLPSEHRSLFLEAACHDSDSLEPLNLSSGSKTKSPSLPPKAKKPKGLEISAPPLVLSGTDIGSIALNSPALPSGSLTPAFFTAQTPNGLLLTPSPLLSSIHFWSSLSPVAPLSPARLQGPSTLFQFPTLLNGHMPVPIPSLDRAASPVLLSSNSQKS
# How it was run: as §1
# FEV = biological target: T7, FEV (Homo sapiens, UniProt Q99581 1-238); settings: protein: recombinant; tags: N-terminal GST; dsDNA, one strand shown
# T7 sequence: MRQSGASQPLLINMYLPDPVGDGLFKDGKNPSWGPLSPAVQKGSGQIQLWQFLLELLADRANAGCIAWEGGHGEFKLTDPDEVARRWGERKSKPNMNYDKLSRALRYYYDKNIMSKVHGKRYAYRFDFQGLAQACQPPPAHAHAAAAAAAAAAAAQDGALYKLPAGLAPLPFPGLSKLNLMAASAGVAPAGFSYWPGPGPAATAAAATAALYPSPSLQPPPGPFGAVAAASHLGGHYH
# How it was run: as §1
# ETV5 = ETV5 (Homo sapiens, UniProt P41161 1-510); settings: protein: recombinant; tags: N-terminal GST; dsDNA, one strand shown
# How it was run: as §1
# HSF1 = HSF1 (Homo sapiens, UniProt Q00613 1-529); settings: protein: recombinant; tags: N-terminal GST; chain copies: 3; dsDNA, one strand shown
# How it was run: as §1
# SPIC = biological target: T8, SPIC (Homo sapiens, UniProt Q8N5J4 1-248); settings: protein: recombinant; tags: N-terminal GST; dsDNA, one strand shown
# T8 sequence: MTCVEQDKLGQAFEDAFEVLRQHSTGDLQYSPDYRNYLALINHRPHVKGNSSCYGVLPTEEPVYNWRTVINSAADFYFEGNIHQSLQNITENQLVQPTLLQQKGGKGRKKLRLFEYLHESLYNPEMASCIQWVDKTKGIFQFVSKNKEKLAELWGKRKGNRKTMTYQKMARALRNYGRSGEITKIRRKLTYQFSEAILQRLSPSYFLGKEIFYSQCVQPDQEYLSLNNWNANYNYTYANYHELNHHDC
# How it was run: as §1
# ELF4 = ELF4 (Homo sapiens, UniProt Q99607 1-663); settings: protein: recombinant; tags: N-terminal GST; dsDNA, one strand shown
# How it was run: as §1
# ELK4 = biological target: T9, ELK4 (Homo sapiens, UniProt P28324-2 1-405); settings: protein: recombinant; tags: N-terminal GST; dsDNA, one strand shown
# T9 sequence: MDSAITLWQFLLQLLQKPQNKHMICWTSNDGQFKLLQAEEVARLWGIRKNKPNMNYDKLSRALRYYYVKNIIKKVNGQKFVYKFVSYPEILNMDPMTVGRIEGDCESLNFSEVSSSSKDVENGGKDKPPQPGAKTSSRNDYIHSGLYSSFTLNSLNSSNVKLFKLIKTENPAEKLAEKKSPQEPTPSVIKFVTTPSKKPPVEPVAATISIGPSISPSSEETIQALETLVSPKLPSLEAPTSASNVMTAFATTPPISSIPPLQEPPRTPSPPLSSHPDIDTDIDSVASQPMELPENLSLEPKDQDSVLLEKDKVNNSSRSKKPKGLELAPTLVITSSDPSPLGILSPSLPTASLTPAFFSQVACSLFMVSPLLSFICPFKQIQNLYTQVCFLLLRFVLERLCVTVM
# How it was run: as §1
# ETV2 = biological target: T10, ETV2 (Homo sapiens, UniProt O00321 1-342); settings: protein: recombinant; tags: N-terminal GST; dsDNA, one strand shown
# T10 sequence: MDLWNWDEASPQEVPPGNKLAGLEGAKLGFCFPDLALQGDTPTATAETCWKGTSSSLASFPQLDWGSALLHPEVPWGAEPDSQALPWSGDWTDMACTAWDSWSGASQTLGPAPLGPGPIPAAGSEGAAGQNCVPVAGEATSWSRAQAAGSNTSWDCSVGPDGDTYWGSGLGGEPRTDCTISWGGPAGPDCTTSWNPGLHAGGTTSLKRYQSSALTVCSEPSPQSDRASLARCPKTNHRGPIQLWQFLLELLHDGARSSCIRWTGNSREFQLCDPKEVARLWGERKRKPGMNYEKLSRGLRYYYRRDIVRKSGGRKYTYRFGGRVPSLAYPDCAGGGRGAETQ
# How it was run: as §1
# ELF3 = biological target: T11, ELF3 (Homo sapiens, UniProt P78545 1-371); settings: protein: recombinant; tags: N-terminal GST; dsDNA, one strand shown
# T11 sequence: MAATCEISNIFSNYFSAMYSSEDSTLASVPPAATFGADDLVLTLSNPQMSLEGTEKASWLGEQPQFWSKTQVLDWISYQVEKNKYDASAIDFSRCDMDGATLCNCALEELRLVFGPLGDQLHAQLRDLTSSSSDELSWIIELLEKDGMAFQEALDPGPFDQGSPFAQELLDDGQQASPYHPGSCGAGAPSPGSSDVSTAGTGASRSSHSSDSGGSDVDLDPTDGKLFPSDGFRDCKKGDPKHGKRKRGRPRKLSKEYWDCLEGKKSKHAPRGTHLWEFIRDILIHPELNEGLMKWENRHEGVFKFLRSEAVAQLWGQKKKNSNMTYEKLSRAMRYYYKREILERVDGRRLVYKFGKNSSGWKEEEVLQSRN
# How it was run: as §1
# CRX = CRX (Homo sapiens, UniProt O43186 1-299); settings: protein: recombinant; tags: N-terminal GST; dsDNA, one strand shown
# How it was run: as §1
# ETV1 = ETV1 (Homo sapiens, UniProt P50549 1-477); settings: protein: recombinant; tags: N-terminal GST; dsDNA, one strand shown
# How it was run: as §1
# Chain of ELF1 (P32519 whole entry): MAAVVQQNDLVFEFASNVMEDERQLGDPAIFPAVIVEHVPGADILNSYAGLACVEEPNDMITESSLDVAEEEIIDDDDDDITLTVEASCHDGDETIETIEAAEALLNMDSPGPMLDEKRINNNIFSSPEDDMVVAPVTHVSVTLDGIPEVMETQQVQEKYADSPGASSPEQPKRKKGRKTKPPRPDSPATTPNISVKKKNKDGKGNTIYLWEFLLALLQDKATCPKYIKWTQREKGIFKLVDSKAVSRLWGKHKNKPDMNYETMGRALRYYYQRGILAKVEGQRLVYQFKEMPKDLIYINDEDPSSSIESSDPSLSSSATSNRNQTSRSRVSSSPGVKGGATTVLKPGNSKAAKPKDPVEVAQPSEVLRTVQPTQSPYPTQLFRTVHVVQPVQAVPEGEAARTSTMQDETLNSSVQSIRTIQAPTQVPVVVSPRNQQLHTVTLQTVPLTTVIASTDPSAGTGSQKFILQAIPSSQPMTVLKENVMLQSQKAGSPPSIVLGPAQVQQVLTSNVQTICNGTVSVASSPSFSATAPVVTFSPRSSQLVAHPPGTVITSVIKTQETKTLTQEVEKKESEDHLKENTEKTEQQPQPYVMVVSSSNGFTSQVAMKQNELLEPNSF
# Chain of ELF4 (Q99607 whole entry): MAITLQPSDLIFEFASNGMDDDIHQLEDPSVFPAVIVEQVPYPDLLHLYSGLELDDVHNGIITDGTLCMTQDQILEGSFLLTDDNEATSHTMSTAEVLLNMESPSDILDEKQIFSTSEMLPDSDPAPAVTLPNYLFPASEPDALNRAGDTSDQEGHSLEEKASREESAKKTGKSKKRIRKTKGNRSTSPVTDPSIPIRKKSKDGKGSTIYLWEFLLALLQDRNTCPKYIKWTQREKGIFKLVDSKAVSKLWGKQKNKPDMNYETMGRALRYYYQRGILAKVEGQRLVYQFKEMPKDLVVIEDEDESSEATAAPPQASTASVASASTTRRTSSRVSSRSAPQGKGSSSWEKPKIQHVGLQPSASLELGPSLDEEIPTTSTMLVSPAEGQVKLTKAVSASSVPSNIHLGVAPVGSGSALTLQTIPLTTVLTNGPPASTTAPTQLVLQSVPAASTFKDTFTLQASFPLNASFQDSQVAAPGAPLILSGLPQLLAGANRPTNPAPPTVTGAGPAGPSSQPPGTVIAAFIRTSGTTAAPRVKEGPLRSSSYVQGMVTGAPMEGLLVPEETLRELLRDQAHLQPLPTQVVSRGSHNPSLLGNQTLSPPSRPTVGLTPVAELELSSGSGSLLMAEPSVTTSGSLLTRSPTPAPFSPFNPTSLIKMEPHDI
# Chain of HSF1 (Q00613 whole entry): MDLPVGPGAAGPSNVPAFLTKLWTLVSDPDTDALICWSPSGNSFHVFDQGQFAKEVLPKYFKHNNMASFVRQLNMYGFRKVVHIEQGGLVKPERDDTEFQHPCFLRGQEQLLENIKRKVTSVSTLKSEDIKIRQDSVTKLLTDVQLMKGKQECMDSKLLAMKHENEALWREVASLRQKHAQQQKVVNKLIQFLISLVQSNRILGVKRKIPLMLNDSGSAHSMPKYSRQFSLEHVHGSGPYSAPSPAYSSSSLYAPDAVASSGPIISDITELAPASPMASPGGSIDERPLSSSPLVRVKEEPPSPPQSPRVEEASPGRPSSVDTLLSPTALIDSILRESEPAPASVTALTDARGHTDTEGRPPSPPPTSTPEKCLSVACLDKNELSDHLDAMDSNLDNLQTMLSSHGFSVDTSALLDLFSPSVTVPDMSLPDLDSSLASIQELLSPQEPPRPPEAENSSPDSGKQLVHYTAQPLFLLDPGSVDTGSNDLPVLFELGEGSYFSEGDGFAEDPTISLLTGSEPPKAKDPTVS
# Chain of ETV1 (P50549 whole entry): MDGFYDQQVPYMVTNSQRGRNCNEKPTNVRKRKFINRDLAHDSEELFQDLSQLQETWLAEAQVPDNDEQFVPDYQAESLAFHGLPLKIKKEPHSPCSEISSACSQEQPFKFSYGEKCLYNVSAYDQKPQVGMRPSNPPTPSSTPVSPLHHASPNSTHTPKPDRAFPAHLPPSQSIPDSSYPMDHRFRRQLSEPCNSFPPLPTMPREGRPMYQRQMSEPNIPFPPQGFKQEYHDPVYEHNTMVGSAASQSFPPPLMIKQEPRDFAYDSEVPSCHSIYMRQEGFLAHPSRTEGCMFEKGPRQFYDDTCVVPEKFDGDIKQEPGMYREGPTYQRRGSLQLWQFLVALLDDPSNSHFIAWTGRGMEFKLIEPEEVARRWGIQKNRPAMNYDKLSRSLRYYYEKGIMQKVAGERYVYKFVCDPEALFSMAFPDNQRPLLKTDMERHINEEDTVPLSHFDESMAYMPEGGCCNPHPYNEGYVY
# Chain of CRX (O43186 whole entry): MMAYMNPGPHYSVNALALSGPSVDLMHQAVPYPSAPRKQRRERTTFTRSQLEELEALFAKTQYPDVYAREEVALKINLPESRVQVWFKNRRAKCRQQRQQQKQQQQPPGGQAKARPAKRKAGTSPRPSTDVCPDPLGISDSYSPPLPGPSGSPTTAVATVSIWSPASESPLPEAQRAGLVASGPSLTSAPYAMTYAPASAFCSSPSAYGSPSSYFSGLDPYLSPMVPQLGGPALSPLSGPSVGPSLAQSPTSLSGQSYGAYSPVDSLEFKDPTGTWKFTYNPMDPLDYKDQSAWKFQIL
# Chain of SPIB (Q01892 whole entry): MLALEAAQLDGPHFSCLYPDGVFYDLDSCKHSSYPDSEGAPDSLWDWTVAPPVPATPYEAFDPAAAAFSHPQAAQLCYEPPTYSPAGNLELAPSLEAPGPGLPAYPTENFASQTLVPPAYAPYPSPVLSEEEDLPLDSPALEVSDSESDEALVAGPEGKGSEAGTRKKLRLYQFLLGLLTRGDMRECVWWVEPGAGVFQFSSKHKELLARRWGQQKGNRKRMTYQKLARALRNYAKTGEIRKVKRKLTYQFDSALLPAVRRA
# Chain of ETV5 (P41161 whole entry): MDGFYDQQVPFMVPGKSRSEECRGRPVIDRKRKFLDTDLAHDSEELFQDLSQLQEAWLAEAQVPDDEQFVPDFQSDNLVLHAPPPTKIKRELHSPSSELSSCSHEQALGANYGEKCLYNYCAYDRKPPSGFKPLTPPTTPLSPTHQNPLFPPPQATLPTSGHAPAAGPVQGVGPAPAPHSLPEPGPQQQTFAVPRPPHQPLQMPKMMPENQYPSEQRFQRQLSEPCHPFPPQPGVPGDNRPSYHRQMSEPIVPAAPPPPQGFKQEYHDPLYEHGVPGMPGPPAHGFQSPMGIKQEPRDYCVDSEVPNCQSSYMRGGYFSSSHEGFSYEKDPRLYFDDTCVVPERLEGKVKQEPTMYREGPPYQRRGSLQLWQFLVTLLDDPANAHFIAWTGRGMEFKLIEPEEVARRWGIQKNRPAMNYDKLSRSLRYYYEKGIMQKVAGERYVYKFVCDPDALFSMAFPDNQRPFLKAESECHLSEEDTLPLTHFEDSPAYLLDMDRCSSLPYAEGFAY
sequence,measurement,setting,value
TCTTAG,binding signal,FLI1,"1.22 fold enrichment (6-mer frequency, TF over GST control)"
same,binding signal,ELK1,"1.21 fold enrichment (6-mer frequency, TF over GST control)"
same,binding signal,GABPA,"1.22 fold enrichment (6-mer frequency, TF over GST control)"
same,binding signal,ERG,"1.15 fold enrichment (6-mer frequency, TF over GST control)"
same,binding signal,ELF1,"1.25 fold enrichment (6-mer frequency, TF over GST control)"
same,binding signal,EHF,"1.21 fold enrichment (6-mer frequency, TF over GST control)"
same,binding signal,SPI1,"1.13 fold enrichment (6-mer frequency, TF over GST control)"
same,binding signal,SPIB,"1.09 fold enrichment (6-mer frequency, TF over GST control)"
same,binding signal,ELK3,"1.11 fold enrichment (6-mer frequency, TF over GST control)"
same,binding signal,FEV,"1.16 fold enrichment (6-mer frequency, TF over GST control)"
same,binding signal,ETV5,"1.21 fold enrichment (6-mer frequency, TF over GST control)"
same,binding signal,HSF1,"1.5 fold enrichment (6-mer frequency, TF over GST control)"
same,binding signal,SPIC,"1.36 fold enrichment (6-mer frequency, TF over GST control)"
same,binding signal,ELF4,"1.3 fold enrichment (6-mer frequency, TF over GST control)"
same,binding signal,ELK4,"1.21 fold enrichment (6-mer frequency, TF over GST control)"
same,binding signal,ETV2,"1.26 fold enrichment (6-mer frequency, TF over GST control)"
same,binding signal,ELF3,"1.29 fold enrichment (6-mer frequency, TF over GST control)"
same,binding signal,CRX,"1.86 fold enrichment (6-mer frequency, TF over GST control)"
same,binding signal,ETV1,"1.25 fold enrichment (6-mer frequency, TF over GST control)"
